This is one part of the list. Active and inactive are the calls of the source. The rule behind the calls is not given here.

This assay in a line: DNA intercalator displacement (FID) – biochemical, fluorescence, counter-screen for HCV NS3 helicase inhibitor project, dose response (AID 2172). To be noted: fluorescent intercalator displacement from DNA. (In general: The purpose of a counterscreen is to sort out artefacts and off-target activity.)

`COc1ccc(N2C(=O)/C(=C/c3ccco3)C(=O)NC2=S)cc1`: the IC50 is 28.9 µM (inactive).

By IC50 is commonly meant the midpoint of a concentration-inhibition curve.

For the origin of these results see PubChem BioAssay AID2172 (The Scripps Research Institute Molecular Screening Center, 2009).
